From PubChem BioAssay AID463173 (ICCB-Longwood Screening Facility, Harvard Medical School, 2010)
In all, about 52,000 compounds went through this assay and about 1,700 (3.3%) were called active. Cut-off read from the data, not from the text of the source: active = survival mostly below about 52% (no sharp cut-off); inactive = mostly above about 56%. Only a selection was taken, and actives are over-represented in it overall.

These compounds were tested on Wild type (assay: growth inhibition of S. aureus wild type versus tarO mutant, primary screen, teichoic acid synthesis inhibitors, RN4220, OD600 (AID 463173)). Conditions: S. aureus RN4220 wild type/DeltatarO growth, OD600, 18 h, active compounds read low, screened at 18.75 µg/mL (by protocol).
For `CSc1ncc(C(=O)NCc2ccccc2)c(-c2ccccc2)n1`, the survival was 10% (active).
`COc1ccccc1C(=O)N(Cc1nc(-c2cccc(C)c2)no1)C(C)C` was tested, and the survival was 56% (inactive).
With `N#Cc1c(N2C(=O)C3C4C=CC(C4)C3C2=O)sc2c1CCCC2` (centres undefined) the survival was 108% (inactive).
For `COc1ccc(NC(=O)c2oc3ccccc3c2NC(=O)Cc2coc3ccc(C)cc23)cc1`, the survival was 85% (inactive).
In the case of `CC(=O)c1cccc(NC(=O)c2ccc3c(c2)CCN3S(=O)(=O)c2ccccc2)c1`, the survival is reported as 71% (inactive).
For `COc1ccc(CNc2nc3c(-c4ccccc4)nnn3c3ccccc23)cc1`, the survival was 90% (inactive).
In the case of `CCc1ccc(C(=O)CC2(O)C(=O)N(CCc3ccccc3)c3ccc(Cl)cc32)cc1` (centres undefined), the survival is reported as 5% (active).
In the case of `CN(C)C(=O)C1Cc2ccccc2CN1S(=O)(=O)c1ccc(F)cc1` (centres undefined), the survival is reported as 105% (inactive).
`CCCN(C(=O)c1nn(-c2ccc(OC)c(Cl)c2)c(=O)c2c1c1ccccc1n2C)c1ccccc1F` was tested, and the survival was 74% (inactive).
In the case of `CC(Sc1nnc(-c2ccccc2)n1N)C(=O)O` (centres undefined), the survival is reported as 109% (inactive).
In the case of `CC(C)COc1ccc(C(=O)N2CCC(c3nc4ccccc4s3)CC2)cc1`, the survival is reported as 42% (inactive).
For `COc1cccc(/C=N/NC(=O)COc2c(C)cccc2C)c1O`, the survival was 113% (inactive).
With `Cc1c(Cl)cccc1-n1ncc(C(=O)NC2CCCC2)c1C1CCN(C(=O)OC(C)(C)C)CC1` the survival was 66% (inactive).
With `Cc1ccc(C)c(NC(=O)N2CCC(CN3CCOCC3)CC2)c1` the survival was 135% (inactive).
For `CC1Cc2cc(S(=O)(=O)CCC(=O)NCc3ccccc3Cl)ccc2N1C(=O)C1CC1` (centres undefined), the survival was 72% (inactive).
`Cc1ccc(Cl)cc1N(C)C(=O)c1noc2c1CCCCC2` was tested, and the survival was 65% (inactive).
For `Cc1cccc(C2C=C(c3ccc(C)c(C)c3)Nc3nnnn32)c1` (centres undefined), the survival was 1% (active).
In the case of `Cn1c(CNc2cccc(C(F)(F)F)c2)n[nH]c1=S`, the survival is reported as 111% (inactive).
For `CCc1ccc(-c2nc(CN3CCCC(C(=O)N4CCN(c5cc(Cl)ccc5C)CC4)C3)c(C)o2)cc1` (centres undefined), the survival was 84% (inactive).
For `CN1CCc2c(sc3c2C(=O)NC(c2ccc(OC(=O)c4ccc(Cl)cc4)cc2)N3)C1` (centres undefined), the survival was 75% (inactive).
In the case of `COc1ccc(N2CCN(C(=O)CNS(=O)(=O)c3ccc(Br)s3)CC2)cc1`, the survival is reported as 61% (inactive).
With `CCN(C(=O)CSc1nnc(-c2ccc(Cl)cc2)o1)c1ccccc1` the survival was 66% (inactive).
`Cc1cccc(CSc2nnc3[nH]c(=O)cc(-c4ccccc4)n23)c1` was tested, and the survival was 80% (inactive).
In the case of `Cc1ccc(NC(=O)C(CC(C)C)N2Cc3ccccc3C2=O)cc1F` (centres undefined), the survival is reported as -6% (active).
In the case of `CC1(C)Oc2ccc(C(=O)N3CCCC3)cc2N(CC(=O)N2CCCCC2)C1=O`, the survival is reported as 101% (inactive).
`COc1ccc(C)c2sc(N3CCN(C(=O)c4cccc(F)c4)CC3)nc12` was tested, and the survival was 133% (inactive).
`Cc1nc2ccccc2c(=O)n1-c1ccc(NC(=O)c2cccc([N+](=O)[O-])c2)cc1` was tested, and the survival was 59% (inactive).
In the case of `CCOC(=O)Cc1ccc(NC(=O)NCc2cccn2Cc2ccccc2)cc1`, the survival is reported as -6% (active).
With `CCc1ccc(C2=C(C)C(N3CCC(C(=O)NCc4ccccc4)CC3)=NS2(=O)=O)cc1` the survival was 67% (inactive).
`Cc1ccc(CS(=O)(=O)c2ncc(Cl)c(C(=O)Nc3nc4ccc(C)cc4s3)n2)cc1` was tested, and the survival was 26% (inactive).
In the case of `CC(C)CCOc1ccc(Cn2c(=O)sc3ccccc32)cc1`, the survival is reported as -3% (active).
With `Cc1cc(C)cc(NS(=O)(=O)c2ccc3c(c2)NC(=O)C(C)S3)c1` (centres undefined) the survival was 12% (active).
`Cc1ccc(-c2nc3ccc(Cl)cn3c2Nc2ccccc2C)s1` was tested, and the survival was 94% (inactive).
`Cn1c(C(C(=O)NCC2CCCO2)N(C(=O)Cn2nnc3ccccc32)c2ccc3c(c2)OCO3)nc2ccccc21` (centres undefined) was tested, and the survival was 111% (inactive).
`Cc1cccc(NC(=O)C(=O)c2cc(C)n(-c3ccccc3)c2C)c1C` was tested, and the survival was 79% (inactive).
With `Cc1ccc(-c2nnc(SCC(=O)N3CCCc4ccccc43)o2)cc1` the survival was 65% (inactive).
With `COc1cccc(NC(=O)Cn2c(=O)ccc3cc(S(=O)(=O)N4CCC(C)CC4)ccc32)c1` the survival was 73% (inactive).
With `CCOc1ccc(CC(=O)NCCc2csc(-c3ccc(C(F)(F)F)cc3)n2)cc1` the survival was 90% (inactive).
With `CCCN(C(=O)CCc1nc(-c2ccc(OC)cc2)no1)c1ccccc1F` the survival was 0% (active).
With `Cc1cccc(C(=O)Nc2ccccc2OCc2cc(=O)n3cc(C)ccc3n2)c1` the survival was 47% (inactive).
`Cc1cccc(C(=O)Nc2ccc(OCc3cc(=O)n4ccc(C)cc4n3)cc2)c1` was tested, and the survival was 55% (inactive).
For `Cc1cc(C)c2oc(-c3cccc(NC(=O)c4ccc(Br)o4)c3)nc2c1`, the survival was 45% (inactive).
With `OCc1cnc(SCc2ccc(F)cc2)n1Cc1ccc(F)cc1` the survival was 85% (inactive).
With `Cc1ccn2c(Nc3ccc(C(C)C)cc3)c(-c3cccs3)nc2c1` the survival was 53% (inactive).
With `CC(=O)c1ccc(NS(=O)(=O)c2ccc3[nH]c4c(c3c2)CCCC4)cc1` the survival was 84% (inactive).
For `Cc1ccc(C)n1-c1cccc2cccnc12`, the survival was 103% (inactive).
In the case of `C=CCn1cc(F)c(=O)n(CC=C)c1=O`, the survival is reported as 109% (inactive).
For `Cc1nn(C(=O)COc2ccccc2Br)c(C)c1Sc1ccccc1`, the survival was 57% (inactive).
In the case of `Cc1ccc(-n2ncc(C(=O)N3CCN(c4cccc(C)c4C)CC3)c2C2CCNCC2)c(C)c1`, the survival is reported as 84% (inactive).
`Cc1cccc(C)c1Nc1c(-c2ccccc2F)nc2cccc(C)n12` was tested, and the survival was 7% (active).
With `Cc1ccc(Cn2c(CNS(=O)(=O)c3ccc(Cl)s3)nc3cccnc32)cc1` the survival was 136% (inactive).
For `Cc1ccccc1CCNC(=O)C1CCN(c2nc3ccccc3nc2C(F)(F)F)CC1`, the survival was 68% (inactive).
In the case of `CC(Sc1nc(-c2ccccc2)c(C#N)c(=O)[nH]1)C(=O)Nc1ccc(F)cc1` (centres undefined), the survival is reported as 91% (inactive).
In the case of `Cc1cc(OCC(=O)Nc2cc(-c3nc4ncccc4o3)ccc2C)ccc1Cl`, the survival is reported as 88% (inactive).
With `Cc1cccc(C(=O)n2nc(-c3cccnc3)nc2NCc2ccccc2)c1` the survival was 106% (inactive).
`Cc1ccccc1CCNC(=O)c1ccc2c(c1)c(C)c(C)n2Cc1ccccc1` was tested, and the survival was 124% (inactive).
With `Cc1cccc(CNC(=O)CCn2ccc3cc(S(=O)(=O)N4CCCC4)ccc32)c1` the survival was 76% (inactive).
With `Cc1ccn2c(Nc3ccccc3C)c(-c3ccccn3)nc2c1` the survival was 24% (active).
In the case of `COc1cc2nc(C3CCC3)n(NC(=O)c3ccccc3C)c(=O)c2cc1OC`, the survival is reported as 115% (inactive).
